In ChEMBL document CHEMBL5724796, “Tm Shift (DSF) assay results for EUbOPEN Chemogenomics Library” (2024) one finds ΔTm data, which are given here for 11 molecules.

Conditions in all cases: Compound concentration 20.0 uM
Test [1] addresses Tyrosine-protein kinase ABL1 (Homo sapiens) (UniProt P00519).
Test [2] concerns the target Bromodomain-containing protein 4 (Homo sapiens) (UniProt O60885).
Test [3] addresses Cyclin-dependent kinase 2 (Homo sapiens) (UniProt P24941).
The target of test [4] is Casein kinase I isoform delta (Homo sapiens) (UniProt P48730).
In test [5] the target is Glycogen synthase kinase-3 beta (Homo sapiens) (UniProt P49841).
Test [6] concerns the target Mitogen-activated protein kinase 1 (Homo sapiens) (UniProt P28482).
Test [7] deals with T1, Aurora kinase A (Homo sapiens) (UniProt O14965).
T1 sequence (whole entry): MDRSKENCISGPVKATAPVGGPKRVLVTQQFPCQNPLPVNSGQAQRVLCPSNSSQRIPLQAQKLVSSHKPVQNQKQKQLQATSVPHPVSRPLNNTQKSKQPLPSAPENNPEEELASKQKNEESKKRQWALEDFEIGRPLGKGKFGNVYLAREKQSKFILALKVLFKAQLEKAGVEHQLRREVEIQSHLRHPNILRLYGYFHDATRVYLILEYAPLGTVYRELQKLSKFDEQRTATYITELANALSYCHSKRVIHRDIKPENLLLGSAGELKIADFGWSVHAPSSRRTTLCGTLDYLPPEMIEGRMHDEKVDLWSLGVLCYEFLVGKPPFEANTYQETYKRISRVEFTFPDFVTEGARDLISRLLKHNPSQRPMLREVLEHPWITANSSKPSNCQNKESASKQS

The target in test [8] is T2, Transcription intermediary factor 1-alpha (Homo sapiens) (UniProt O15164).
T2 sequence (whole entry): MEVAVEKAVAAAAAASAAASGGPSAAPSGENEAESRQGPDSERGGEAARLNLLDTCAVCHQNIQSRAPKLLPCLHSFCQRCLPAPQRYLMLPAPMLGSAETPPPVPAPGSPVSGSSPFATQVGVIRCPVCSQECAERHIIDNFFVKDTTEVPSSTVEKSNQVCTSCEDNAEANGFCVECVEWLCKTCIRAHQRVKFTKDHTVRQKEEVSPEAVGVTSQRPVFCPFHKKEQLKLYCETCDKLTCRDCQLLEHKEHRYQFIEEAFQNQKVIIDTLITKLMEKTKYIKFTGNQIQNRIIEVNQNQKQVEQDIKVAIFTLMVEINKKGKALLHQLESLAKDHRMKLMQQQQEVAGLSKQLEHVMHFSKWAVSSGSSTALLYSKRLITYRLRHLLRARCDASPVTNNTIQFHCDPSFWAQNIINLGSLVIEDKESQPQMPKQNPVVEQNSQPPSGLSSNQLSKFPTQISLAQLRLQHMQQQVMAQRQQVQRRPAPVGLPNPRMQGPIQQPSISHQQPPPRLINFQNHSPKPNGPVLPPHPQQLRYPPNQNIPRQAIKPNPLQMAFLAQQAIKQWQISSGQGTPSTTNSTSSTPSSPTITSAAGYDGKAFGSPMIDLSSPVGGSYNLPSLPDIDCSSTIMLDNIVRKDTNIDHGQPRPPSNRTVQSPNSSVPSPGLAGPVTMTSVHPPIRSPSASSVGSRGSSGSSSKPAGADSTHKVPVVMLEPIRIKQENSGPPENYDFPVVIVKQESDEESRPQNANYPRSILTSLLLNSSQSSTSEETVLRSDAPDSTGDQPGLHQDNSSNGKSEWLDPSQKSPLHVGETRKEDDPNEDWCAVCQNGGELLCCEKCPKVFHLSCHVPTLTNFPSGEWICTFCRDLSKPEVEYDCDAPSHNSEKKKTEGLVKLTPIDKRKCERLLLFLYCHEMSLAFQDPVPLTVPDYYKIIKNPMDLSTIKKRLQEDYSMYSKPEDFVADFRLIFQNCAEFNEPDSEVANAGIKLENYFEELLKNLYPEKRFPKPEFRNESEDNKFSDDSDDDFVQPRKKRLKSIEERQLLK

Chain of Tyrosine-protein kinase ABL1 (Homo sapiens) (P00519 whole entry): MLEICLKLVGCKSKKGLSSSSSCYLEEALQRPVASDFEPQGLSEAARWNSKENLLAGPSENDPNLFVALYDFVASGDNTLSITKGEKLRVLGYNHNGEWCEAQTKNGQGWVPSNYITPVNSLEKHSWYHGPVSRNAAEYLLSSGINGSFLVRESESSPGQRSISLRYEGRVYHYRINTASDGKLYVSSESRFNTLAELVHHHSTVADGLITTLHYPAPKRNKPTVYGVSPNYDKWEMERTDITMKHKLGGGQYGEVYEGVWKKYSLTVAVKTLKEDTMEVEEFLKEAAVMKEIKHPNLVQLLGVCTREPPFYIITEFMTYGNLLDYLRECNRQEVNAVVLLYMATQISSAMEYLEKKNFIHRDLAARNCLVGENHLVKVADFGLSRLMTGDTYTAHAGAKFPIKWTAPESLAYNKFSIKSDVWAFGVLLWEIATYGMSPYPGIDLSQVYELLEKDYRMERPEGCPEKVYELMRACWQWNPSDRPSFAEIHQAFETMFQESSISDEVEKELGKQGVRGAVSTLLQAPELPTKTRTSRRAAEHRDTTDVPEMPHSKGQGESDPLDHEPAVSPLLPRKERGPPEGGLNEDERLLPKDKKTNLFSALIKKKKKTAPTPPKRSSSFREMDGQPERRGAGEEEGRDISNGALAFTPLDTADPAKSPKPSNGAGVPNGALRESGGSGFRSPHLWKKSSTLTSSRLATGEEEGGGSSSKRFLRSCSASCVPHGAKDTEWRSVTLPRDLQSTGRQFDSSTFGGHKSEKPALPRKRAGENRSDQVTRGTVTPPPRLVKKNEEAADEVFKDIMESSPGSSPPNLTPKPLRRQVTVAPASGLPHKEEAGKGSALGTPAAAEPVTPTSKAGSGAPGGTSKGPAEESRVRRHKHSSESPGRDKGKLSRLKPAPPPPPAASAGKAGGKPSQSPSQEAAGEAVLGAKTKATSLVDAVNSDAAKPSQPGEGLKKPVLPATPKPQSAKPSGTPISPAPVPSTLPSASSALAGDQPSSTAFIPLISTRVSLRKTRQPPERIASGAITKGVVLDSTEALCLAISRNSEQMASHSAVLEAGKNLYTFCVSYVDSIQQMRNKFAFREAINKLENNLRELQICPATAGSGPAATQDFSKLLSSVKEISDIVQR
Chain of Casein kinase I isoform delta (Homo sapiens) (P48730 whole entry, looked up, canonical isoform): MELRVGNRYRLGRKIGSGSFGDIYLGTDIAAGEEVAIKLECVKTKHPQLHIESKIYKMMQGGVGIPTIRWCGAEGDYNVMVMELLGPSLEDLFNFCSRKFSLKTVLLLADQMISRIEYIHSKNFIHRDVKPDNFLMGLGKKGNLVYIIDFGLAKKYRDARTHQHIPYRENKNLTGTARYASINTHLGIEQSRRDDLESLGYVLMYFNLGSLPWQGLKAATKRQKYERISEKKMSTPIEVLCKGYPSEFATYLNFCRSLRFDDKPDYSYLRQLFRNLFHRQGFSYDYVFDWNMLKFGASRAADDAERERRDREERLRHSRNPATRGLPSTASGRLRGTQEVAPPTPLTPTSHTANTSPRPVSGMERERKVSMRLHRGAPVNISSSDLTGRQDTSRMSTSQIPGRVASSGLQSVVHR
Chain of Mitogen-activated protein kinase 1 (Homo sapiens) (P28482 whole entry): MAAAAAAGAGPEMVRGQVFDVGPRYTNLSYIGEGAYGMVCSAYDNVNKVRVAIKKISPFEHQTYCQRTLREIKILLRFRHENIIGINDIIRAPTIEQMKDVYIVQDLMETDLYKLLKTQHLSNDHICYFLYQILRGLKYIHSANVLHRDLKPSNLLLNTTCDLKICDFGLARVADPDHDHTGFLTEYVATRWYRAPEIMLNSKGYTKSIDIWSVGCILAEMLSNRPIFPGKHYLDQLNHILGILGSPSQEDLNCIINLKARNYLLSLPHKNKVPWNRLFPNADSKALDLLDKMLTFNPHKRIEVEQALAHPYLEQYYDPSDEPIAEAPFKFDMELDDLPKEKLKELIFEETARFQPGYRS
Chain of Glycogen synthase kinase-3 beta (Homo sapiens) (P49841 whole entry, looked up): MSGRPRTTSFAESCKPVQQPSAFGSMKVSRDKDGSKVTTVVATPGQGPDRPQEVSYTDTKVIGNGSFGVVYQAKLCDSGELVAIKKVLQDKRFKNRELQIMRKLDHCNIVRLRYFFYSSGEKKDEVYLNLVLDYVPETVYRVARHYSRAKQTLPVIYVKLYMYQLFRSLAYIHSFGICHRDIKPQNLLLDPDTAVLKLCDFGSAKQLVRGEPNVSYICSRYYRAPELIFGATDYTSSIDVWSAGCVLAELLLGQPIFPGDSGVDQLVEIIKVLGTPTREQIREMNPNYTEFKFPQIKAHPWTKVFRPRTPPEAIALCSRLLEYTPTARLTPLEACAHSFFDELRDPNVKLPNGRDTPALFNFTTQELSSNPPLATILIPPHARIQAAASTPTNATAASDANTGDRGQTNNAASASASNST

What is called ΔTm is the shift of the melting midpoint relative to a reference. In the case of `CCCOc1cc(OCCCCN(C)C)cc(Oc2cc3c(cc2NS(=O)(=O)c2ccc(OC)c(OC)c2)n(C)c(=O)n3C)c1`, the ΔTm in test [1] came out at 0.57 °C; in test [2] it was 0.5 °C; in test [3], 0.09 °C; in test [4], 0.22 °C; in test [5], 0.59 °C; in test [6], 0 °C. Moreover, the ΔTm in test [7] was -0.88 °C.
With `Cc1ccc(C)c(-n2sc3cc(F)ccc3c2=O)c1`, the ΔTm was -15.6 °C in test [1]; -11.5 °C in test [2]; -5.52 °C in test [3]; -0.06 °C in test [4]; 0 °C in test [5]; -16.1 °C in test [6]. Further, the figures for the ΔTm in test [7] and in test [8] were -1.97 °C and 0 °C, respectively.
With `Cc1cc(-n2cccc2)c(S(C)(=O)=O)cc1C(=O)N=C(N)N`, the shift in melting temperature (ΔTm) in test [1] is 0.53 °C; in test [2], -2.59 °C; in test [3], -0.16 °C; in test [4], -0.26 °C; in test [5] it was -0.28 °C; in test [6], 0.62 °C. Also, the ΔTm in test [7] was -2.33 °C; in test [8] it was -0.16 °C.
On to `O=[N+]([O-])c1ccc(CSc2ncnc3c2ncn3[C@@H]2O[C@H](CO)[C@@H](O)[C@H]2O)cc1`, for which the ΔTm in test [1] is -0.08 °C; in test [2], -1.24 °C; in test [3], -0.1 °C; in test [4] it was -0.39 °C; in test [5], -0.67 °C; in test [6], 0.1 °C. Besides, the results for the ΔTm in test [7] and in test [8] were -1.6 °C and -0.18 °C, respectively.
As to `O=[N+]([O-])c1c(Nc2cc(F)cc(Cl)c2)ccc2nonc12`, the ΔTm in test [1] was 0.44 °C; in test [2], -2.93 °C; in test [3], 0.03 °C; in test [4] it was -0.44 °C; in test [5], -0.33 °C; in test [6], 0.07 °C. In addition, the ΔTm in test [7] is -2.49 °C; in test [8], -0.26 °C.
As for `CC(C)c1cc(C(=O)N2Cc3ccc(CN4CCN(C)CC4)cc3C2)c(O)cc1O`, the ΔTm was 1.01 °C in test [1]; -1.29 °C in test [2]; 0.67 °C in test [3]; 0.22 °C in test [4]; -0.43 °C in test [5]; -0.06 °C in test [6]. Moreover, the ΔTm was -0.12 °C in test [7] and -0.61 °C in test [8].
With `CC(C)[C@@H]1NC(=O)[C@H](Cc2ccc(O)cc2)NC(=O)[C@@H](CC(=O)O)NC(=O)S[C@@H](C(=O)O)NC(=O)[C@H]([C@H](C)O)NC(=O)[C@H](Cc2ccc(O)cc2)NC(=O)[C@H](Cc2c[nH]c3ccccc23)NC(=O)[C@H](CCCNC(=N)N)NC(=O)[C@H](Cc2c[nH]c3ccccc23)NC(=O)[C@H](C)NC(=O)[C@H](CO)NC(=O)[C@H](CCCNC(=N)N)NC(=O)[C@H]([C@H](C)O)NC(=O)[C@H](CC(N)=O)NC(=O)[C@H](Cc2ccc(O)cc2)NC1=O`, the ΔTm in test [1] is 0.39 °C; in test [2], -2.6 °C; in test [3], 0.11 °C; in test [4], -0.3 °C; in test [5], -0.36 °C; in test [6] it was 0.08 °C. Moreover, the thermal shift (ΔTm) in test [7] is -2.45 °C; in test [8], -0.7 °C.
As to `COc1ccccc1C(=O)Nc1cc2c(cc1N1CCCCC1)n(C)c(=O)n2C`, the ΔTm in test [1] is 0.35 °C; in test [2], -2.11 °C; in test [3], 0.1 °C; in test [4], 0.01 °C; in test [5], 0.08 °C; in test [6], 0.17 °C. In addition, the values for the ΔTm in test [7] and in test [8] were -1.43 °C and -0.76 °C, respectively.
With `O=S(=O)(O)c1ccc2cc(/N=N/c3cc(S(=O)(=O)O)c4cccnc4c3O)ccc2c1`, the ΔTm in test [1] is 0.53 °C; in test [2], -2.44 °C; in test [3] it was 2.89 °C; in test [4] it was 0.85 °C; in test [5], 1.3 °C; in test [6] it was -3.54 °C. The ΔTm in test [7] is -2.45 °C; in test [8] it was -1.13 °C.
`N[C@@H](CC(=O)Nc1ccc(Oc2cc(F)c(F)cc2Br)cc1)C(=O)O`: the ΔTm in test [1] was 0.75 °C; in test [2], -3.05 °C; in test [3] it was -0.04 °C; in test [4] it was 0.11 °C; in test [5], -0.55 °C; in test [6], 0.24 °C. Moreover, the ΔTm was -2.19 °C in test [7] and 0.54 °C in test [8].
For `CNCCCN1c2ccccc2CCc2ccccc21`, the ΔTm is 0.08 °C in test [1]; -2.59 °C in test [2]; -0.16 °C in test [3]; -0.01 °C in test [4]; -1.29 °C in test [5]; 0.06 °C in test [6]. In addition, the ΔTm in test [7] was -1.87 °C; in test [8], 0.96 °C.
